{"source": "the supplement of paper PMC11417369", "note": "The full ranking holds about 25,000 sequences; the median of “ln(normalized median fluorescence intensity)” is about 6.7, and the highest 2% start at about 10. The sample holds the highest values, similar sequences and a random draw of the others, so the mix is not that of the screen.", "data": [{"test_system": "PfHDP1 homeodomain (GST-tagged)", "experiment": "gcPBM binding intensity (ln(normalized median fluorescence intensity)); higher = stronger DNA binding", "how_it_was_run": "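An Agilent 4 × 180k array of primer-extended double-stranded 36-bp intergenic genomic probes, with negative controls, was incubated for 1 h with GST-tagged P. falciparum DNA-binding domains expressed in E. coli. Alexa488 anti-GST antibody detected bound protein, scanned at 488 nm. Binding intensity is the highest Masliner-normalised natural-log median intensity across replicate spots of either probe orientation.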", "values": [{"sequence": "TAAATTATAAATTGCACACATATTTTTATATTTATA [CACACA_site2976]", "gcPBM binding intensity (ln)": 10.2}, {"sequence": "TATATATATATATATTTTTTTTTTTTATGCACATGG [CACACA_negctrl_site1573]", "gcPBM binding intensity (ln)": 10.1}, {"sequence": "TAATTATGCGGACACACACACACACCCAACTAAAAA [CACACA_site5427]", "gcPBM binding intensity (ln)": 6.81}, {"sequence": "ATTTATATTTAATATACACACATTATTTTTTTATAT [CACACA_site574]", "gcPBM binding intensity (ln)": 6.86}, {"sequence": "ATTTTTTAAAAAGTAACACACACTCTTATATATAAT [CACACA_site9206]", "gcPBM binding intensity (ln)": 6.64}, {"sequence": "ATTTTAAATTTATCTGTGCACAGTATTATATAAGCA [GTGCAC_site9806]", "gcPBM binding intensity (ln)": 10.8}, {"sequence": "CTTGTCATTTGGCACACACACATGTATAGGTTATTA [CACACA_site5656]", "gcPBM binding intensity (ln)": 6.72}, {"sequence": "TATTTAACACCTTATACACACTTTCTTCCTTTTTTA [CACACA_site4590]", "gcPBM binding intensity (ln)": 7.12}, {"sequence": "ATTAATAATGAGTTATGTACATACATATTTTAAGAT [XGTACX_site7543]", "gcPBM binding intensity (ln)": 6.75}, {"sequence": "GTTGAAAAAAAAAATGCACACGCATACATATAATAT [CACACA_site8117]", "gcPBM binding intensity (ln)": 9.09}, {"sequence": "ATTAAAAAAAAAAAAAAAAAAAAAAAAAAAAAAAAA [CACACA_negctrl_site1060]", "gcPBM binding intensity (ln)": 6.3}, {"sequence": "TCTACTATTATATATTGTACAAATGATACTTATATT [XGTACX_site1819]", "gcPBM binding intensity (ln)": 6.61}, {"sequence": "TATATATAATTTTATACATGCACATATTATATATAT [TGCATGCA_site1036]", "gcPBM binding intensity (ln)": 8.4}, {"sequence": "AATAAATGGAAAAGGTGTACACAAAAAAAAGGGAAA [XGTACX_site4956]", "gcPBM binding intensity (ln)": 7.54}, {"sequence": "GTTCAATCGGGTGTTACTTCAAACAAGGAACAACAA [TGCATGCA_negctrl_site471]", "gcPBM binding intensity (ln)": 6.16}, {"sequence": "ATATTCTTCTAAAGGCGTACATCTACATTTATGAAA [XGTACX_site2145]", "gcPBM binding intensity (ln)": 6.28}, {"sequence": "CATTAATAAAAAAAAAGTACAAAAAATATATATATT [XGTACX_site2091]", "gcPBM binding intensity (ln)": 6.88}, {"sequence": "ATATAAAAAAATTGCACACATAAATATATACATATA [CACACA_site1218]", "gcPBM binding intensity (ln)": 10.1}, {"sequence": "ATATATTAAAAACGATGTACCCTGAACTAAAAAAAA [XGTACX_site4986]", "gcPBM binding intensity (ln)": 6.52}, {"sequence": "ATGTCTACAGTTTTTGCACACATATAAATAAAAAAA [CACACA_site3600]", "gcPBM binding intensity (ln)": 10.3}, {"sequence": "TACAACAATTTTTGCACACACCAAAACATAAAATAA [CACACA_site4964]", "gcPBM binding intensity (ln)": 10.3}, {"sequence": "GTACTTGTATTATGCACACATATAATTAAACATATA [CACACA_site3312]", "gcPBM binding intensity (ln)": 10.1}, {"sequence": "TTAATTATATTATGCACACACAATTGGAAAAAAAAT [CACACA_site1958]", "gcPBM binding intensity (ln)": 10.2}, {"sequence": "TTCATGCTTATATGTGCACACACAAAAGAAAAGAAA [CACACA_site1656]", "gcPBM binding intensity (ln)": 10.8}, {"sequence": "ATACATATATATGTGTGTACATATGTGTATACATTT [XGTACX_site6544]", "gcPBM binding intensity (ln)": 6.84}, {"sequence": "GAAAATAAAATAAATGCATGTAAATTTAATGTAATG [TGCATGCA_site996]", "gcPBM binding intensity (ln)": 6.88}, {"sequence": "TTTTTTTTGTTCATTGTGCACATTGCTTGCATGGAA [GTGCAC_site9693]", "gcPBM binding intensity (ln)": 10.8}, {"sequence": "ACAAAAAAATAAGGTGCACACAAAAAAAAAAAAAAA [CACACA_site8171]", "gcPBM binding intensity (ln)": 9.22}, {"sequence": "AAAAAAAAGTTAAGCACACACATGAATAAATAATAC [CACACA_site840]", "gcPBM binding intensity (ln)": 6.94}, {"sequence": "GTATATAATATTAGTGCACACACAAAAATGTACTAA [CACACA_site8112]", "gcPBM binding intensity (ln)": 10.3}, {"sequence": "AAAAGAAAAAAAAAAAAAAAAAAAATTAAAATATAA [CACACA_negctrl_site17]", "gcPBM binding intensity (ln)": 5.65}, {"sequence": "ATAGTATATCAAAATTTGTAAATCATTCTCAATAAA [CACACA_negctrl_site430]", "gcPBM binding intensity (ln)": 5.94}, {"sequence": "AAACAAGTAATTGTTATTATTATTATATTATTATTA [CACACA_negctrl_site402]", "gcPBM binding intensity (ln)": 6.12}, {"sequence": "TATAAAAAAATAAAAGGAATATACTTGCAAAGGGTA [CACACA_negctrl_site1438]", "gcPBM binding intensity (ln)": 8.14}, {"sequence": "TATACAAACTATGATGCACACATATATATATGTATA [CACACA_site8327]", "gcPBM binding intensity (ln)": 8.97}, {"sequence": "ATTATATATATGTGCACACAAAAGATATATATATAT [CACACA_site5205]", "gcPBM binding intensity (ln)": 11.1}, {"sequence": "ATTAAATGTATGACTTGTACATAAAATAAAAAAAAA [XGTACX_site6555]", "gcPBM binding intensity (ln)": 6.56}, {"sequence": "ATGTATGCAAAAATGGTGCATATTAAATGTATAACA [GTGCAC_site9722]", "gcPBM binding intensity (ln)": 10.5}, {"sequence": "TTTATATTAGGTCTTGAACGATTTTCATCATTATTA [TGCATGCA_negctrl_site100]", "gcPBM binding intensity (ln)": 6.04}, {"sequence": "TAATATAATATATGCACACAAATATGTATTTATGTG [CACACA_site5210]", "gcPBM binding intensity (ln)": 10.1}, {"sequence": "TATATATCTTTATGCACACACAAAGAAAATTTTCCT [CACACA_site7366]", "gcPBM binding intensity (ln)": 10.5}, {"sequence": "CAAAAAAACAAACACACACACACACCCATATATATA [CACACA_site3653]", "gcPBM binding intensity (ln)": 6.85}, {"sequence": "AGTATAAATAAATCATAAACATATATATATATATAT [GTGCAC_negctrl_site356]", "gcPBM binding intensity (ln)": 9.35}, {"sequence": "AATATATATGGACATGCATGGACATAATAATCTATT [TGCATGCA_site838]", "gcPBM binding intensity (ln)": 6.47}, {"sequence": "TATATATATATATGTGCACACATAATAAAAAAAAAA [CACACA_site3830]", "gcPBM binding intensity (ln)": 10.1}, {"sequence": "TTTTATTTTTAAAATTGTACATTATTATTGTTATTT [XGTACX_site1439]", "gcPBM binding intensity (ln)": 6.3}, {"sequence": "ATTTTTATATAATGAACACACATATTATATCATTTA [CACACA_site1572]", "gcPBM binding intensity (ln)": 6.51}, {"sequence": "CATATAAATATTTGTGCACACAATTATTAATAATTA [CACACA_site3884]", "gcPBM binding intensity (ln)": 11.2}, {"sequence": "AATGTATATTATTGCACACATATATAAAATTATGCT [CACACA_site1096]", "gcPBM binding intensity (ln)": 10.5}, {"sequence": "AAGATTAAACATTGCACACAAAAACATATTTTCTAT [CACACA_site530]", "gcPBM binding intensity (ln)": 9.7}, {"sequence": "AATTTAATTTTTTCGTGTACTTATATAGGAGGTTTT [XGTACX_site8310]", "gcPBM binding intensity (ln)": 6.76}, {"sequence": "TATACATACTCACCCACACACAAAAAAAAAAAAAAA [CACACA_site862]", "gcPBM binding intensity (ln)": 6.43}, {"sequence": "AAAATTAAAATAGTAATACACACTTCATAGGAAATG [CACACA_site1762]", "gcPBM binding intensity (ln)": 6.02}, {"sequence": "ATATATATATATAATGCACACATTATAAATTATGTA [CACACA_site5802]", "gcPBM binding intensity (ln)": 10.6}, {"sequence": "TTATTTGAACAATATGCACACATTTTATTTATTTTA [CACACA_site3420]", "gcPBM binding intensity (ln)": 10.1}, {"sequence": "CCAATACTGTTTAAATGTACAAGTAGGAGGTTAATT [XGTACX_site7260]", "gcPBM binding intensity (ln)": 6.64}, {"sequence": "TTTTAATATATAGAGTAACAAATTTGTCTATTAATA [CACACA_negctrl_site1495]", "gcPBM binding intensity (ln)": 6.6}, {"sequence": "TGTGTTTATACGTTTTGTACATATTTTTATTTTGTA [XGTACX_site6425]", "gcPBM binding intensity (ln)": 6.74}, {"sequence": "AAAATACATAAACACACACACACACCGATATATATA [CACACA_site9186]", "gcPBM binding intensity (ln)": 7.14}, {"sequence": "TAATATATCTATAATACACACTATTCTAATCACATA [CACACA_site6731]", "gcPBM binding intensity (ln)": 6.49}, {"sequence": "CGCACTAAAAAACACACACACACACCCATATATATA [CACACA_site4152]", "gcPBM binding intensity (ln)": 7.19}]}]}
